From PubChem BioAssay (NCATS) come the findings set out here.

Structures are written as SMILES. Results filed as inconclusive are left out. Active and inactive are the calls of the source. Calls come from the whole dose curve; as a rule, active = well fitted inhibition curve with a large enough effect; inconclusive = small, poorly fitted or top-dose-only effect; inactive = no such curve, though single readings can be large or run the other way.
Potency is the fitted concentration of half-maximal effect.

A short description of the assay: BET inhibitor-based combinations targeting novel dependencies in MECOM-rearranged (r) AML: SET-2 cell line (AID 2202231).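 For viability: plate controls were DMSO treated cells for no effect and wells without cells for full effect.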 Note: nearly all actives have a fitted effect of over 35% in size. Conditions: SET-2 AML cells viability, CellTiter-Glo luminescence, 48 h; viability: active compounds read low, series mostly up to about 46 µM. A digest of the protocol: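 Viability of cells (500 per well) is scored by luminescent CellTiter-Glo at 48 hr post-dosing. Eleven-point titrations are normalized to DMSO and empty controls and reduced to AUC values.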
By viability is commonly meant a read-out of living cells in per cent, often relative to untreated cells. Regarding `CN1C(=O)[C@@H](NC(=O)c2cc(Cc3ccccc3)on2)COc2ccccc21`, the viability was 73.2% (inactive).
As for `CCN(C)S(=O)(=O)Nc1ccc(F)c(C(=O)c2c[nH]c3ncc(-c4cnc(C5CC5)nc4)cc23)c1F`, the Potency was 18.6 µM (active).
On to `O=C(O)c1ccccc1-c1ccc(/C=c2\sc3nc4cc(Br)cnc4n3c2=O)o1`, for which the viability was 92.3% (inactive).
The same measure, in the same setting: then `Cc1cc(C)cc(Oc2ccc(CNC(=O)[C@H](C)N)cc2C)c1`, with 109% (inactive); and `CS(=O)(=O)c1ccc(-c2cnc(NCc3ccco3)n3cnnc23)cc1`, with 108% (inactive); and `CC(=O)CC(c1ccccc1)c1c(O)c2ccccc2oc1=O` (stereo not given), with 107% (inactive).
Take `CN(C)Cc1cccc(N=C(c2ccccc2)c2c(O)[nH]c3cc(C(=O)N(C)C)ccc23)c1`: the Potency was 20.9 µM (active).
On to `Nc1ncnc2nc(-c3ccc(N4CCOCC4)nc3)cc(-c3cccc(Br)c3)c12`, for which the viability is 91.6% (inactive).
On to `CC1(N)CCN(c2cccnc2NC(=O)c2nc(-c3ncccc3C(F)(F)F)cnc2N)CC1`, for which the viability is 101% (inactive).
Take `CC(C)(c1ccc(OCC(O)CO)cc1)c1ccc(OCC(O)CCl)cc1` (stereo not given): the viability is 60% (inactive).
As for `Nc1nc2cc(-c3ccc4ncc(C(=O)N5CCOCC5)n4c3)ccc2o1`, the viability is 99.4% (inactive).
As to `COc1ccccc1C(=O)Nc1cc2c(cc1N1CCNC[C@H]1C)n(C)c(=O)n2C`, the viability was 103% (inactive).
In the case of `CC[C@H](Nc1ncnc2nc[nH]c12)c1oc2ccccc2c(=O)c1-c1cccc(F)c1`, the viability was 93.4% (inactive).
`O=S(=O)(NCCNC/C=C/c1ccc(Br)cc1)c1cccc2cnccc12`: the Potency was 14.8 µM (active).
Consider `CONC(=O)c1ccccc1Nc1cc(Nc2cc(C)nn2C(C)C)ncc1Cl`, for which the viability was 86.2% (inactive).
On to `CN(C)c1ccc(C(=O)NCCCCCCC(=O)NO)cc1`, for which the Potency is 0.934 µM (active).
With `CNCCN(C)Cc1cn[nH]c1-c1ccc(OC2CC(OCCC3CCOCC3)C2)cc1` (stereo not given), the viability was 95.3% (inactive).
For the molecule `CCOC(=O)[C@H](CCc1ccccc1)N[C@H]1CCc2ccccc2N(CC(=O)O)C1=O`, the viability was 115% (inactive).
Regarding `CCC[C@H](NC(=O)[C@@H]1[C@H]2CCC[C@H]2CN1C(=O)[C@@H](NC(=O)[C@@H](NC(=O)c1cnccn1)C1CCCCC1)C(C)(C)C)C(=O)C(=O)NC1CC1`, the Potency is 0.263 µM (active).
Consider `COc1cc2c(cc1OC)CN(CCc1ccc(-n3nnc(-c4cc(OC)c(OC)cc4NC(=O)c4cc(=O)c5ccccc5o4)n3)cc1)CC2`, for which the viability was 116% (inactive).
Regarding `CN(C)N=Nc1nc[nH]c1C(N)=O`, the Potency is 16.6 µM (active).
`CC[C@H](C)C(=O)O[C@H]1C[C@H](O)C=C2C=C[C@H](C)[C@H](CC[C@@H](O)C[C@@H](O)CC(=O)O)[C@H]21`: the viability was 113% (inactive).
Still for that read-out and setting: then `CSC[C@H]1CN(Cc2c[nH]c3c(N)ncnc23)C[C@@H]1O`, with 110% (inactive); and `CCCCCCCCCCCC1=C(O)C(=O)C=C(O)C1=O`, with 115% (inactive).
In the case of `Nc1nccc2c1ncn2[C@@H]1C=C(CO)[C@@H](O)[C@H]1O`, the Potency is 0.525 µM (active).
On to `COc1cc2c(NC3CCN(C4CCCCC4)CC3)nc(N3CCCN(C(C)C)CC3)nc2cc1OCCCN1CCCCC1`, for which the viability was 109% (inactive).
Regarding `Cc1noc(C)c1-c1ccc(-c2cc(C(N)=O)c(NC(N)=O)s2)c(O[C@H]2CCNC2)c1`, the viability is 123% (inactive).
For `C[C@@H](C(=O)Nc1ccc(Cl)cc1)C1CCC(c2ccnc3ccc(F)cc23)CC1` (stereo not given in full), the Potency was 16.6 µM (active).
As to `CCC(=O)O[C@]1(C(=O)CO)CC[C@H]2[C@@H]3CCC4=CC(=O)CC[C@]4(C)[C@H]3CC[C@@]21C`, the viability was 101% (inactive).
Take `Nc1nc(F)nc2c1ncn2C1OC(COP(=O)(O)O)C(O)C1O` (stereo not given): the Potency is 4.68 µM (active).
On to `Cc1ccc(NC(=O)[C@H]2CCCN(C(=O)c3c(C)cccc3F)[C@H]2c2ccc(NC3CCCC3)cc2)cc1C(F)(F)F`, for which the viability was 94.7% (inactive).
The same measure, in the same setting: then `CC(C)(C(=O)NCC(F)(F)C(F)(F)F)C(=O)N[C@@H]1C(=O)Nc2ccccc2-c2ccccc21`, with 105% (inactive); and `C[C@@H](Nc1cc(F)cc(F)c1)c1cc(C(=O)N(C)C)cc2c(=O)cc(N3CCOCC3)oc12`, with 109% (inactive); and `CN[C@@H](C)C(=O)N[C@@H]1C(=O)N(Cc2c(C)ccc3ccccc23)c2ccc(C#N)cc2N(C(C)=O)[C@H]1C`, with 102% (inactive).
Regarding `Nc1nc(N)c2nc(-c3cccc(Cl)c3)c(N)nc2n1`, the Potency was 0.372 µM (active).
On to `CC(/C=C1\SC(=S)N(CC(=O)O)C1=O)=C\c1ccccc1`, for which the viability was 113% (inactive).
As for `O=c1oc2cc(O)ccc2s1`, the viability is 106% (inactive).
With `c1ccc2c(-c3cnn4cc(-c5ccc(OCCN6CCOCC6)cc5)cnc34)ccnc2c1`, the Potency was 12.9 µM (active).
Consider `CCOc1cc(/C=C2/C(=O)N(c3ccccc3)N=C2C)cc(Cl)c1OCC(=O)OC`, for which the viability is 103% (inactive).
`C[C@H]1C[C@H]2[C@@H]3CCC4=CC(=O)C=C[C@]4(C)[C@H]3C(=O)C[C@]2(C)[C@@]1(O)C(=O)CO`: the viability was 116% (inactive).
